Bioassay records from PubChem BioAssay.
This is a sample that favours compounds with a hit; in the whole collection about 1.3% have one here.
B2AR ag: human beta-2 adrenergic receptor agonism by FAP | AID 504454 | Am2.2-beta2AR cells, FAP receptor internalization, flow cytometry | P07550 | response, % (no concentration beside the values) | 0.43% of 340,000 active;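 active = response above a set limit, near 3 SD of response in nonfluorescent compounds, cut at about 42% in these data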
NTR1 ag: agonists of human neurotensin receptor NTR1 | P30989 | NTR1-U2OS beta-arrestin-GFP spot imaging, agonist mode | activation, % at 20 µM | 0.17% of 330,000 active | AID 493036;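 active = activation at or above 40% of the spot to cytoplasm intensity ratio, with at least 20 cells analyzed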;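 also: 0% = DMSO without peptide and 100% = 100 nM NTR1 peptide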
Bfl-1 A1 inh: inhibitors of the anti-apoptotic protein A1, read as caspase activation | MEF A1-2A-BIM cells, Caspase-Glo 3/7 luminescence, 3 h; percent of clofoctol response, vehicle zero | caspase activation, % (test concentration not listed) | 0.066% of 330,000 active;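 active = over half of replicate activation scores above 10%, or exactly half above 10 with the replicate mean above 10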
GRK2 inh: blocks RNA aptamer binding to human GRK2. bead flow cytometry, FAM-aptamer displacement from GRK2. inhibition of aptamer binding, % at 10 µM. AID 488847. 0.59% of 330,000 active;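 active = inhibition of aptamer binding above 40%, roughly 3 SD of noise, on plates passing a quality check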;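 also: median bead fluorescence of bound FAM aptamer so fluorescent compounds give negative values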
Target sequence (P25098 whole entry, looked up): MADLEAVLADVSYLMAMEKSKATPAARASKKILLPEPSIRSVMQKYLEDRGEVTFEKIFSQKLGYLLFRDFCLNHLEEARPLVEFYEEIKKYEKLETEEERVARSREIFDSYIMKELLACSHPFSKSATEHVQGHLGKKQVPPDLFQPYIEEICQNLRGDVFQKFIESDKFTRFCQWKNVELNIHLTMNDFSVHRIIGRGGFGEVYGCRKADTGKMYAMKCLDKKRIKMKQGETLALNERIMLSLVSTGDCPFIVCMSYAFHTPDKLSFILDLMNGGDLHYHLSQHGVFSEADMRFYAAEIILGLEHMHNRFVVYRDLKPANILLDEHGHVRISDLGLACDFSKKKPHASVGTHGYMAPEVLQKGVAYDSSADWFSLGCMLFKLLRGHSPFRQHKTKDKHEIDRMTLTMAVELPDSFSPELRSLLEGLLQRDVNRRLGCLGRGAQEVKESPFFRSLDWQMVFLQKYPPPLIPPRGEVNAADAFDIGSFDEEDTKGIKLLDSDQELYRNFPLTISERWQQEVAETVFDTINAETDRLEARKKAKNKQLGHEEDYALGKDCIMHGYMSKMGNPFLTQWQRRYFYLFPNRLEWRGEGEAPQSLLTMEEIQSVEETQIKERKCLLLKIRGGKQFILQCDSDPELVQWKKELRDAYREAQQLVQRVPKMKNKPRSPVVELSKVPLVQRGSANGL
VLA-4 inh: inhibition in a human VLA-4 binding assay | P13612 | VLA-4 expressing cells, ligand binding flow cytometry | inhibition, % (about 7 µM as worked out from the volumes in the protocol) | 0.2% of 330,000 active | AID 2557; in the data active = inhibition above about 50%
VLA-4 allo CP: human VLA-4 allosteric modulation in cherry picked compounds; shares compounds with VLA-4 inh; U937 cells, HUTS-21 LIBS mAb binding, flow cytometry; LDV ligand present at threefold Kd; inhibition, % at 6.7 µM; 2% of 1,300 active; AID 2813; in the data active = inhibition above about 40%;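 also: 0% = ligand without compound and 100% = no ligand background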
The depositor's hits bear a star; ! = repeats disagree.

How did O=C(NCc1ccc(F)cc1)c1ccc(CS(=O)Cc2ccccc2Cl)o1 (stereo unspecified) do in these assays?
B2AR ag: -5; NTR1 ag: -1; Bfl-1 A1 inh: 1; GRK2 inh: 3; VLA-4 inh: 0

Results for Cc1cc(Oc2ccccc2)nc(SCC(=O)Nc2ccccc2)n1 ?
B2AR ag: -2; NTR1 ag: 0; Bfl-1 A1 inh: 1; GRK2 inh: 0; VLA-4 inh: 70*; VLA-4 allo CP: 6

How did C[C@H]1COC(=O)[C@H](Cc2ccc(F)cc2)C/C=C\C[C@H](CC(=O)N(CCO)Cc2ccccc2)C(=O)N1 do in these assays?
B2AR ag: 2; NTR1 ag: 6; Bfl-1 A1 inh: 0; GRK2 inh: 3; VLA-4 inh: 113*; VLA-4 allo CP: 6

Results for CCOc1ccccc1N1CC(C(=O)NC2CCCCCC2)CC1=O (stereo unspecified) ?
B2AR ag: 5; NTR1 ag: 2; Bfl-1 A1 inh: 1; GRK2 inh: 2; VLA-4 inh: -16

How did Cc1nn(CC(=O)Nc2ccc(C(=O)N(C)C)cc2)c(=O)c2ccccc12 do in these assays?
B2AR ag: 8; NTR1 ag: 1; Bfl-1 A1 inh: 0; GRK2 inh: 0; VLA-4 inh: 51*; VLA-4 allo CP: -1

How did CC[C@H](C)[C@@H](C(=O)NCCCCCCCCCCC(=O)N1CCN(C(=O)OC(C)(C)C)CC1)n1cc(CCCCCNC(=O)OC(C)(C)C)nn1 do in these assays?
B2AR ag: 14; NTR1 ag: 1; Bfl-1 A1 inh: -1; GRK2 inh: 0; VLA-4 inh: 19

Results for CCCCC(=O)N1C/C=C\[C@H](c2ccc(OC)cc2)N(Cc2ccc(F)cc2)C(=O)[C@@H]1C ?
B2AR ag: -1; NTR1 ag: 3; Bfl-1 A1 inh: 0; GRK2 inh: 4; VLA-4 inh: 22

What do the screens show for `CCn1c(Cc2ccccc2)nnc1SCc1ccc([N+](=O)[O-])cc1`?
B2AR ag: -5; NTR1 ag: 0; Bfl-1 A1 inh: 1; GRK2 inh: 0; VLA-4 inh: 4

How did CN(CC(=O)Nc1ccc(Cl)c(C(F)(F)F)c1)C(=O)c1cccc2cccnc12 do in these assays?
B2AR ag: 0; NTR1 ag: 1; Bfl-1 A1 inh: -2; GRK2 inh: 1; VLA-4 inh: 13

What do the screens show for `O=C1C=CC(=O)N1c1ccc2c(c1)C(NC(=O)C(F)(F)F)c1ccccc1-2` (stereo unspecified)?
B2AR ag: 22

Results for CN(C(=O)c1cccc(NC(=O)Cc2ccc(NC(=O)C3CCN(C(=O)CCc4ccccc4)CC3)cc2)c1)C1CCCCC1 ?
B2AR ag: 5

What do the screens show for `Cc1cc(C)c2c(CC(=O)NNC(=O)c3ccccc3)coc2c1`?
B2AR ag: -2; NTR1 ag: -2; Bfl-1 A1 inh: 1; GRK2 inh: 0; VLA-4 inh: 2

How did COc1ccc(C)cc1N(C(=O)c1snc(C(N)=O)c1N)C(C(=O)NC1CCCC1)c1ccc(F)cc1 (stereo unspecified) do in these assays?
B2AR ag: -1; NTR1 ag: 1; Bfl-1 A1 inh: 0; GRK2 inh: 1; VLA-4 inh: -7

Results for Cc1ccc(C(=C2C3C=CC2C2C(=O)NC(=O)C32)c2ccc(C)cc2)cc1 (stereo unspecified) ?
B2AR ag: -5; NTR1 ag: 15; Bfl-1 A1 inh: 0; GRK2 inh: 0; VLA-4 inh: 56*; VLA-4 allo CP: 6

Results for O=C1NC(=O)/C(=C/c2cccc(O)c2)N1 ?
B2AR ag: -1; Bfl-1 A1 inh: 1; GRK2 inh: 0; VLA-4 inh: 47; VLA-4 allo CP: -3

Results for CCOc1ncnc2c1[nH]c1ccccc12 ?
B2AR ag: -3; NTR1 ag: 1; Bfl-1 A1 inh: 0; GRK2 inh: 0; VLA-4 inh: 28; VLA-4 allo CP: 14

What do the screens show for `CN(Cc1ccccc1)S(=O)(=O)c1ccc(Cl)c(C(=O)OCC(=O)NC2CCS(=O)(=O)C2)c1` (stereo unspecified)?
B2AR ag: 4; NTR1 ag: -1; Bfl-1 A1 inh: 0; GRK2 inh: 0; VLA-4 inh: -2

How did COc1ccc(C(=O)NC(C)c2nnc(SCC(=O)Nc3nc(C)cs3)n2C)cc1 (stereo unspecified) do in these assays?
B2AR ag: -3; NTR1 ag: -1; Bfl-1 A1 inh: 0; GRK2 inh: 3; VLA-4 inh: 2; VLA-4 allo CP: 0

How did O=C(Nc1cc2c(cc1[N+](=O)[O-])OCCO2)c1cccnc1 do in these assays?
NTR1 ag: 0; Bfl-1 A1 inh: 0; GRK2 inh: 1; VLA-4 inh: 1

What do the screens show for `CCC(C(=O)OC)n1cnc2c(nnn2-c2cccc(OC)c2)c1=O` (stereo unspecified)?
B2AR ag: 2; NTR1 ag: -1; Bfl-1 A1 inh: 0; GRK2 inh: 2; VLA-4 inh: 40; VLA-4 allo CP: -13

What do the screens show for `COCCn1c(SCc2cccc([N+](=O)[O-])c2)nc2ccccc2c1=O`?
B2AR ag: 31; NTR1 ag: 6; Bfl-1 A1 inh: -1; GRK2 inh: 0; VLA-4 inh: -3

What do the screens show for `Cc1ccccc1Oc1ccc(NC(=O)C2CC=CCC2C(=O)O)cc1` (stereo unspecified)?
B2AR ag: -3; NTR1 ag: 0; Bfl-1 A1 inh: -1; GRK2 inh: 0; VLA-4 inh: 54*; VLA-4 allo CP: 5

How did Cc1cc(-c2nnc(SCC(=O)Nc3ccc(F)cc3F)n2N)n[nH]1 do in these assays?
B2AR ag: 0; NTR1 ag: 1; Bfl-1 A1 inh: -1; GRK2 inh: 1; VLA-4 inh: 50*; VLA-4 allo CP: 8

Results for COc1ccc(NC(=O)N(C)C[C@H]2Oc3c(NS(=O)(=O)c4cccs4)cccc3C(=O)N([C@@H](C)CO)C[C@@H]2C)cc1 ?
B2AR ag: 4; NTR1 ag: -2; Bfl-1 A1 inh: -1; GRK2 inh: 0; VLA-4 inh: 22

Results for NCC(=O)Nc1ccc(Cl)cc1C(=O)c1ccc[nH]1 ?
B2AR ag: 5; NTR1 ag: 0

What do the screens show for `O=c1c(Cl)c(Cl)cnn1-c1ccccc1`?
B2AR ag: 34

How did CCOC(=O)c1c(C)[nH]c(C(=O)COC(=O)c2cnccn2)c1C do in these assays?
B2AR ag: -4; NTR1 ag: -1; Bfl-1 A1 inh: 0; GRK2 inh: 0; VLA-4 inh: 10; VLA-4 allo CP: 0
